Each structure is given as a SMILES string. Active and inactive are the calls of the source. Unless noted, no rule for the calls is given here.

Experiment [1] can be described thus: HepG2 liver cancer cell viability effects, profiling panel, resazurin fluorescence, 24 h, PK04 Diversity Set (AID 1172). The following applies: higher = more signal. (Alamar Blue is a resazurin reagent that responds to reducing activity.)
Experiment [2] in a line: basal S. cerevisiae growth modulation, no modifier, primary screen, OD600, strain BY4716, 24 h, basal condition (AID 1173). Particulars: OD600, 24 h, higher = more signal, called active from +8 up or from −8 down.
Experiment [3] is described as follows: MM1S myeloma cell viability, profiling panel, resazurin fluorescence, basal, 24 h, PK04 Diversity Set (AID 1174).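 Also: MM1S multiple myeloma cell line.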 Particulars: higher = more signal, called active from +8 up or from −8 down.
Experiment [4] deals with Dihydroorotate dehydrogenase (quinone), mitochondrial (Plasmodium falciparum (isolate 3D7)) (UniProt Q08210). Kind of experiment: PfDHODH enzyme inhibitors, primary screen, biochemical, C-terminal His tag, absorbance 600 nm (AID 1175).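 Also: recombinant parasite enzyme with a five histidine tag at its C terminus.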 Particulars: DCIP absorbance 600 nm, higher = more signal, called active from +8 up or from −8 down.
A short description of experiment [5]: P. aeruginosa biofilm formation inhibitors, primary screen, strain PAO1, LB-PBS medium, absorbance 600 nm (AID 1176). The following applies: P. aeruginosa PAO1 growth/biofilm, A600, 12 h; higher = more signal.
Experiment [6] can be described thus: S. cerevisiae RM11-1a growth modifiers, primary screen, strain RM11-1a, OD600, basal, 24 h (AID 1177).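 Also: cultures grown under basal conditions with no added stressor.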 Particulars: OD600, 24 h, higher = more signal, called active from +8 up or from −8 down.
Experiment [7] can be described thus: E. coli acrAB mutant growth effects, primary screen, E. coli filamentation inducers, strain DRC39, OD650, 24 h (AID 1178).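 Also: growth measured as culture turbidity by optical density at 650 nm.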 The following applies: higher = more signal, called active from +8 up or from −8 down.
Experiment [8] is described as follows: E. coli acrAB mutant growth effects, primary screen, E. coli filamentation inducers, strain DRC39, OD650, 48 h (AID 1179).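 Also: screen aims at cell division blockers that make cells filament.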 Particulars: E. coli DRC39 delta-acrAB growth, higher = more signal, called active from +8 up or from −8 down.
A short description of experiment [9]: RPMI8226 myeloma cell viability, profiling panel, resazurin fluorescence, basal, 24 h, PK04 Diversity Set (AID 1180).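 Also: RPMI8826 multiple myeloma cell line at 5000 cells per well.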 Particulars: higher = more signal.
Experiment [10] addresses E3 ubiquitin-protein ligase XIAP (Homo sapiens) (UniProt P98170). The experiment can be described thus: XIAP binders, primary screen, biophysical, small-molecule microarray, fluorescence 635 nm (AID 1181).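 Also: score merges 667 nm emission and signal to noise over triplicate slides.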 Particulars: small-molecule microarray binding, higher = more signal.
Experiment [11] has as its system XIP peptide (Xip251-270) binding. The experiment can be described thus: small-molecule binders of XIP peptide, primary screen, biochemical, small-molecule microarray, fluorescence 635/667 nm, 0.1 µg/mL protein (AID 1182). The following applies: fluorescent protein binding, 635 nm, higher = more signal, called active from +8 up or from −8 down.
The test system of experiment [12] is XIP peptide (Xip251-270). The experiment can be described thus: small-molecule binders of XIP peptide, primary screen, biochemical, small-molecule microarray, fluorescence 635/667 nm, 0.5 µg/mL protein (AID 1183). The following applies: small-molecule microarray binding, fluorescence 635 nm; higher = more signal.
The nature of experiment [13]: Plasmodium falciparum growth inhibition, primary screen, strain 3D7, DAPI fluorescence, 100 nL (AID 1184).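 Also: parasites grown inside human red blood cells in medium with human serum.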 Particulars: P. falciparum 3D7 growth, 3 d, higher = more signal.
Experiment [14] addresses Homeobox protein Hox-A13 (Mus musculus) (UniProt Q62424). Kind of experiment: inhibitors of HoxA13-DNA binding, primary screen, biochemical, fluorescence polarization, labeled oligonucleotide (AID 1185). The following applies: 15 min, higher = more signal, called active from +8 up or from −8 down.
The nature of experiment [15]: inhibitors of hydroxyurea-induced Chk1 phosphorylation, primary screen, imaging, HeLa, phospho-Chk1 antibody, percent positive cells (AID 1186). The following applies: hydroxyurea-induced phospho-Chk1 immunofluorescence imaging, higher = more signal.
The nature of experiment [16]: inhibitors of hydroxyurea-induced Chk1 phosphorylation, primary screen, imaging, HeLa, phospho-Chk1 nuclear intensity (AID 1187). The following applies: hydroxyurea-induced phospho-Chk1 immunofluorescence imaging, higher = more signal.

Chain of Dihydroorotate dehydrogenase (quinone), mitochondrial (Plasmodium falciparum (isolate 3D7)) (Q08210 whole entry, looked up): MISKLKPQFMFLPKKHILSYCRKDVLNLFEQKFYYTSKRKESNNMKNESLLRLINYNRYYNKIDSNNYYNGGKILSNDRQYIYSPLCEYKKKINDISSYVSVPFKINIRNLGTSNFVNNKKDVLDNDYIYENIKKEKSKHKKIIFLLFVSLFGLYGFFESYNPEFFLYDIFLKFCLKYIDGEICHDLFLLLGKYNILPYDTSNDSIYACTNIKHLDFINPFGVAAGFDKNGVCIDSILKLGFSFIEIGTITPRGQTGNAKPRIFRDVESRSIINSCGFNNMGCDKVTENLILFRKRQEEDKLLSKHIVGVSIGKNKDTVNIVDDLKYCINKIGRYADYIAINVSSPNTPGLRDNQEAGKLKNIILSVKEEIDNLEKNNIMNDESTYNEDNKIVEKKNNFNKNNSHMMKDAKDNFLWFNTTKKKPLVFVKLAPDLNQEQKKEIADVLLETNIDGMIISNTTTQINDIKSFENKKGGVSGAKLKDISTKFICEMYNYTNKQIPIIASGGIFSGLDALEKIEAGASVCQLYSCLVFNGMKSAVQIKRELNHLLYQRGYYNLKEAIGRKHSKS
Chain of E3 ubiquitin-protein ligase XIAP (Homo sapiens) (P98170 whole entry, looked up): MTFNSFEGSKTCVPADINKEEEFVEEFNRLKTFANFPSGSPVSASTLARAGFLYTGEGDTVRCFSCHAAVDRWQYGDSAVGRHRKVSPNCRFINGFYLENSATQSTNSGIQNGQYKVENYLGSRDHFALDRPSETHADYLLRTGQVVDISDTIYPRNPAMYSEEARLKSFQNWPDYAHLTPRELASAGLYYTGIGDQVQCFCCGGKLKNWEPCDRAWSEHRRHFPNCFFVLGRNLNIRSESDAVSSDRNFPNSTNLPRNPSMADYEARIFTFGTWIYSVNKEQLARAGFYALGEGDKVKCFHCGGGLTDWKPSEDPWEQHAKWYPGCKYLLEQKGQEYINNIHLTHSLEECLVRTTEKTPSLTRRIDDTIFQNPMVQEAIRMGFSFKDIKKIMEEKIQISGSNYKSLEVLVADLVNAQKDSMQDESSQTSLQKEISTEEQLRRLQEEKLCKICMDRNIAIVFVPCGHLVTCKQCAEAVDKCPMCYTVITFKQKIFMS
Chain of Homeobox protein Hox-A13 (Mus musculus) (Q62424 whole entry, looked up): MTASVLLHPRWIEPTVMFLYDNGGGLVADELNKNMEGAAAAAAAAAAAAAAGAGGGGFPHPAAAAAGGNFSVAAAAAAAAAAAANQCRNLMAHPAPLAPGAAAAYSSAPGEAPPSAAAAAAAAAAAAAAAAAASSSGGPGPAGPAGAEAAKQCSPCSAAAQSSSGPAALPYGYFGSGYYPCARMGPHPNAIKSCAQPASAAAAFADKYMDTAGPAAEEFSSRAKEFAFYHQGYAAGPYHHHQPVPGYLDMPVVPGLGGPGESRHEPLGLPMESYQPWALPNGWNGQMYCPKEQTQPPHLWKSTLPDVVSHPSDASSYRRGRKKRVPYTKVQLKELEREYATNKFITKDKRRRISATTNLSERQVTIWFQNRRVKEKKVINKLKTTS

Regarding `COc1ccc([Si](C)(C)[C@@H]2[C@@H](CC(=O)N(CCO)Cc3ccccc3)O[C@]3(C(=O)N(C)c4c(Br)cc(C)cc43)[C@H]2C)cc1`, the z-score is -1.57 in [1]; -0.951 (inactive) in experiment [2]; -1.79 (inactive) in [3]; 0.802 (inactive) in experiment [5]; 1.64 (inactive) in [6]; -0.109 (inactive) in [7]. Also, the z-score in experiment [8] was -0.75 (inactive); in experiment [9], -2.21; in experiment [13], -1.48; in experiment [14], -6.47 (inactive); in [15], -0.743 (inactive); in experiment [16], -1.69 (inactive). The composite z-score is 0.216 (inactive) in experiment [4], -0.174 in experiment [10], 0.48 (inactive) in experiment [11] and 0.373 in experiment [12].

For `COCCOC(=O)N1C(=O)[C@@]2(c3cc(C#CCCO)ccc31)[C@H](C(=O)N1CCc3cc(OC)c(OC)cc3C1)[C@H]1C(=O)O[C@H](c3ccccc3)[C@H](c3ccccc3)N1[C@@H]2c1ccc(OCCO)cc1`, the z-score in experiment [1] is 1.36; in experiment [2], 0.543 (inactive); in experiment [3] it was 0.665 (inactive); in experiment [5], 2.19 (inactive); in experiment [6], 0.0817 (inactive); in experiment [7] it was 0.443 (inactive). Also, the z-score is 1.75 (inactive) in experiment [8]; 0.152 in [9]; -2.14 in [13]; 3.13 (inactive) in [14]; -0.148 (inactive) in experiment [15]; -0.0047 (inactive) in experiment [16]. Besides, the composite z-score was -1.45 (inactive) in experiment [4], -0.0412 in experiment [10], -0.608 (inactive) in experiment [11] and 0.726 in experiment [12].

For `COC(=O)[C@@]1(Cc2ccc(OC)cc2)[C@H]2c3cc(C(=O)N(C)C)n(Cc4cc(C)n(C)n4)c3C[C@H]2CN1C(=O)c1ccccc1`, the z-score was -1.04 in experiment [1]; 0.932 (inactive) in experiment [2]; -1.82 (inactive) in [3]; 0.992 (inactive) in [5]; 0.949 (inactive) in experiment [6]; -1.2 (inactive) in experiment [7]. Also, the z-score in experiment [8] was -1.29 (inactive); in experiment [9] it was -0.936; in [13], -1.63; in experiment [14], -5.1 (inactive); in [15], 0.53 (inactive); in experiment [16], 0.263 (inactive). Besides, the composite z-score in experiment [4] is -0.546 (inactive); in experiment [10] it was 0.0018; in [11], 0.254 (inactive); in [12], 0.762.

With `CN(C)C(=O)[C@@]1(CCS(=O)(=O)c2ccccc2)N=C(c2ccc(OCCCO)cc2)O[C@H]1c1ccccc1CN=[N+]=[N-]`, the z-score in experiment [1] was 1.01; in [2] it was -1.19 (inactive); in experiment [3] it was 0.958 (inactive); in experiment [5], -0.385 (inactive); in experiment [6] it was -0.791 (inactive); in experiment [7] it was 1.13 (inactive). Besides, the z-score in [8] is 0.802 (inactive); in experiment [9], 0.251; in experiment [13] it was -2.48; in experiment [14] it was -5.32 (inactive); in experiment [15], -0.359 (inactive); in [16], -0.243 (inactive). In addition, the composite z-score is 0.307 (inactive) in experiment [4], -0.0381 in experiment [10], 1.41 (inactive) in [11] and 0.653 in experiment [12].

On to `O=C1O[C@H](c2ccccc2)[C@H](c2ccccc2)N2[C@H]1[C@@H](C(=O)N1CCCCCCC1)[C@]1(C(=O)Nc3ccccc31)[C@H]2c1ccc(O)cc1`, for which the z-score in [1] was -0.642; in experiment [2] it was -0.147 (inactive); in experiment [3], -2.64 (inactive); in experiment [5], 0.995 (inactive); in experiment [6] it was 0.767 (inactive); in experiment [7], -0.328 (inactive). The z-score in [8] is -0.128 (inactive); in [9], -2.73; in [13], 0.61; in experiment [14] it was 2.7 (inactive); in experiment [15], 0.323 (inactive); in experiment [16], 0.725 (inactive). In addition, the composite z-score is 0.64 (inactive) in [4], 2.57 in experiment [10], 4.72 (inactive) in experiment [11] and 0.943 in experiment [12].

As to `COc1ccc(C#Cc2ccc3c(c2)[C@]2(C(=O)N3)[C@H](C(=O)O)[C@H]3C(=O)O[C@H](c4ccccc4)[C@H](c4ccccc4)N3[C@@H]2c2ccc(OCCO)cc2)cc1`, the z-score in [1] is -0.182; in experiment [2], 0.773 (inactive); in experiment [3], 0.586 (inactive); in [5], 3.6 (inactive); in experiment [6], 2.51 (inactive); in experiment [7] it was 0.851 (inactive). Also, the z-score in [8] was 0.377 (inactive); in experiment [9], 0.431; in experiment [13], -1.78; in experiment [14], -5.22 (inactive); in experiment [15] it was 0.573 (inactive); in experiment [16] it was 0.862 (inactive). The composite z-score is -15.6 (active) in [4], 0.0811 in experiment [10], 2.6 (inactive) in [11] and 0.701 in experiment [12].

`C=CCC(OC(C)=O)[C@@H]1[C@@H](N(Cc2cc3ccccc3o2)C(=O)Cc2ccc(OC)cc2)c2cc(OCCCO)ccc2N1C(=O)c1ccc(-c2ccccc2)cc1` (some centres undefined): the z-score in experiment [1] is -0.877; in experiment [2], -0.464 (inactive); in [3] it was 1.05 (inactive); in [5] it was -0.558 (inactive); in [6], 0.275 (inactive); in [7], 0.66 (inactive). For the same compound, the z-score in experiment [8] is 0.16 (inactive); in [9], 0.337; in experiment [13] it was -2.84; in [14], -1.11 (inactive); in experiment [15] it was 0.298 (inactive); in experiment [16], 0.549 (inactive). Moreover, the composite z-score in experiment [4] was 0.849 (inactive); in experiment [10], -0.0575; in experiment [11], -0.341 (inactive); in [12], -0.236.

`CCCCC(=C=CC[C@H](O)c1ccccc1OCCO)C[C@H](O)c1ccccn1`: the z-score is 0.973 in [1]; -1.8 (inactive) in experiment [2]; 0.843 (inactive) in experiment [3]; 0.0235 (inactive) in experiment [5]; 0.0401 (inactive) in experiment [6]; 0.917 (inactive) in [7]. Besides, the z-score in experiment [8] is 0.726 (inactive); in experiment [9] it was 1.13; in experiment [13], -0.966; in experiment [14], -3.35 (inactive); in experiment [15], 0.305 (inactive); in [16] it was 0.113 (inactive). In addition, the composite z-score in experiment [4] was -1.36 (inactive); in [10] it was 0.104; in [11], 0.418 (inactive); in [12], 0.318.

`COCCOC(=O)N1C(=O)[C@@]2(c3cc(C#CCNC(N)=O)ccc31)[C@H](C(N)=O)[C@H]1C(=O)O[C@H](c3ccccc3)[C@H](c3ccccc3)N1[C@@H]2c1ccc(OCCO)cc1`: the z-score in experiment [1] was -0.195; in experiment [2], 0.713 (inactive); in [3], -0.508 (inactive); in [5], 0.995 (inactive); in experiment [6], 1.62 (inactive); in [7], 0.152 (inactive). Moreover, the z-score in [8] is -0.0952 (inactive); in experiment [9], -1.09; in experiment [13], 0.101; in experiment [14], -2.08 (inactive); in experiment [15], 0.358 (inactive); in experiment [16], 0.489 (inactive). The composite z-score in [4] was 0.506 (inactive); in experiment [10] it was -0.188; in experiment [11], -0.0439 (inactive); in [12], 0.549.

Source of the values: PubChem BioAssay.
